Sfp inh: inhibitors of Bacillus subtilis Sfp phosphopantetheinyl transferase. Potency, µM, most hits filed as inhibitors. Q9F4F7. Biochemical Sfp PPTase activity, qHTS. 310,000 compounds, 3.5% hits;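 also: the enzyme is Sfp with the accession as filed and its product quenches rhodamine fluorescence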
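With Hepes-Na pH 7.6 buffer containing 10 mM MgCl2, Sfp (15 nM) modified BHQ-2-YbbR (12.5 uM) using rhodamine-CoA (5 uM). Two reads 30 minutes apart at 525/598 nm yielded each well's rate.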
G9a inh: blocks human histone lysine methyltransferase G9a. 350,000 compounds, 8.8% hits. G9a H3K9 monomethylation, AlphaScreen, 2 h. Potency, µM (top dose mostly 102 µM), most hits filed as inhibitors; also: nearly all actives have a fitted effect of over 75% in size
Target sequence (Q96KQ7 913-1193 limits assumed): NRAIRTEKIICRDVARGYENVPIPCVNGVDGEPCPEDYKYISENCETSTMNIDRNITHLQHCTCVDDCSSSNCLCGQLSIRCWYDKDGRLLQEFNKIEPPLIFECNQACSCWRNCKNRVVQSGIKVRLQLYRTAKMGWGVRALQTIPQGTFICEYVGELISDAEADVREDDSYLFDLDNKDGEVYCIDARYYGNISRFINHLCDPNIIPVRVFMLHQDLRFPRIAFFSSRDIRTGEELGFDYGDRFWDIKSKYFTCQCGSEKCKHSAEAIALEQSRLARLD
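Step 1: enzyme (final 20 nM) with compound, 15 min RT. Step 2: substrate peptide 500 nM and SAM 20 uM, 2 h RT. Step 3: anti-H3K9me1 antibody and AlphaScreen beads, 10 min, then plate read.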
PLK1 PBD inh: PLK1 (human) polo-box domain binding inhibition. AID 720504. Plk1 PBD binding of FITC phosphopeptide, fluorescence polarization. 360,000 compounds, 2.8% hits. Potency, µM, most hits filed as inhibitors. P53350; also: series mostly up to about 57 µM; nearly all actives have a fitted effect of over 65% in size
CCT modulator: modulators of cytosolic chaperonin (CCT/TRiC) activity | activity change, % (concentration not given with the values), hits read low | purified chaperonin ATPase assay, HTRF ADP detection, 30 min | 360,000 compounds, 0.3% hits; in the data active = activity change below about -30%
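ATPase activity: ADP formed was measured by HTRF Transcreener (665/615 nm ratio) after 30 min at 37 deg C with 10 uM ATP. Compounds screened at one 76 uM concentration against 40 or 20 nM TRiC in Tris pH 7.4/KCl/MgCl2/DTT buffer.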
MmCpn inh: blocks the Methanococcus maripaludis chaperonin Mm-Cpn | 330,000 compounds, 0.031% hits | Potency, µM (doses to about 76.9 µM), usual class: inhibitors | AID 504842 | purified Mm-Cpn ATPase, ADP Transcreener TR-FRET; also: nearly all actives have a fitted effect of over 80% in size
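25 nM Mm-CPN + cpd, 10 min 37°C; + 10 uM ATP, 30 min 37°C; buffer 30 mM Tris pH 7.4, 100 mM KCl, 5 mM MgCl2, 1 mM DTT; Transcreener ADP HTRF detection 30 min RT.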
VDR inhibitor: blocks the human vitamin D receptor; VDR-SRC2-3 peptide fluorescence polarization, 2 h; Potency, µM, hits mostly inhibitors; 400,000 compounds, 0.93% hits; AID 504847
Target sequence (P11473 whole entry, looked up): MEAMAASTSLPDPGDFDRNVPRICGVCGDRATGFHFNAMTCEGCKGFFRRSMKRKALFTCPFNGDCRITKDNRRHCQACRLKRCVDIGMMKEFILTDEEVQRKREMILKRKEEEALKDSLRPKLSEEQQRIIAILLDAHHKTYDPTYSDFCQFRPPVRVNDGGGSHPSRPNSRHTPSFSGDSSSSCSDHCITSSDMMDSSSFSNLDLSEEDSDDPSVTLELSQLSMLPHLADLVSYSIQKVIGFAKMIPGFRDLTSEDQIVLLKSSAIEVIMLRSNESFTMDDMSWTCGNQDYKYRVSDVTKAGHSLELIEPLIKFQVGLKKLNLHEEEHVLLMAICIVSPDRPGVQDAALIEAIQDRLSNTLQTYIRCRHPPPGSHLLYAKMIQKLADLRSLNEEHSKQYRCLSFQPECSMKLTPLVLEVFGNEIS
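Compounds are added to VDR with labelled SRC2-3 coactivator peptide and held 2 h at room temperature. Inhibition of the VDR–peptide interaction is then read as a change in fluorescence polarization.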
Numbers stand for hits; – = inactive; ? = inconclusive; · = no result shown; [ ] = another dose, or the depositor's remark. Shown are actives, neighbours in structure and some others; about 10% of the full set was active somewhere. Unless noted, calls follow the shape of the dose curve; as a rule, active = well fitted curve in the direction sought with a large enough effect; inconclusive = small, poorly fitted or top-dose-only effect, or another doubt; inactive = no such curve, though single readings can be large; an effect the other way counts as inactive or inconclusive.

SMILES	Sfp inh	G9a inh	PLK1 PBD inh	CCT modulator	MmCpn inh	VDR inhibitor
CCc1cccc(NC(=O)CSc2n[nH]c(-c3ccccc3Cl)n2)c1	·	–	·	·	·	–
CNC1(c2nnnn2-c2ccccc2C)CCOC(C)(C)C1 (configuration not stated)	–	–[12.7 µM]	15µM	–	–	22µM
CC(=O)NCc1ccc(S(=O)(=O)N/N=C/c2ccccc2)cc1	–	3.2µM	?	–	–	–
CCN(CC)C(=O)c1sc2c(c1C)c(=O)n(-c1ccccc1)c(=O)n2CC(=O)Nc1ccc(C)cc1C	·	–	·	·	·	–
Cc1ccc(-c2cc(C(=O)NCc3ccccn3)c3ccccc3n2)cc1C	?	?	23.8µM	–	–	?
O=C(CCn1c(=O)c2cccn2c2cccnc21)NCc1ccccc1F	·	–	·	·	·	–
Cc1cccc(Cl)c1OCCCN1CCOCC1	–	10µM	–	–	–	–
CC[C@H](C)[C@H](NC(=O)[C@H](Cc1ccc(O)cc1)NC(=O)[C@@H](NC(=O)[C@H](CCCN=C(N)N)NC(=O)[C@@H](N)CC(=O)O)C(C)C)C(=O)N[C@@H](Cc1cnc[nH]1)C(=O)N1CCC[C@H]1C(=O)N[C@@H](Cc1ccccc1)C(=O)N[C@@H](Cc1cnc[nH]1)C(=O)N[C@@H](CC(C)C)C(=O)O	–	·	·	·	·	–
Cc1ccccc1NC(=O)c1ccc2nc(Cc3ccccc3)oc2c1	·	–	·	·	·	–
Cc1cc(C)c2nc(-c3ccccn3)cc(C(=O)NCc3cc(C)n(C)n3)c2c1	–	–	–	–	–	–
CCOCCCn1c(=N)c(S(=O)(=O)c2ccc(Cl)cc2)cc2c(=O)n3cccc(C)c3nc21	·	–	·	·	·	–
CCOC(=O)CCn1c(=O)c2cccn2c2cccnc21	·	–	·	·	·	–
O=C(O)c1ncn(Cc2ccccc2)c1C(=O)O	50.1µM	10µM	–	–	–	–
CCC1CCCCN1C(=O)CSc1nc(N)c(NC(=O)c2ccc(OC)c(OC)c2)c(=O)[nH]1 (configuration not stated)	–	50.1µM	–	–	–	–
COc1ccc(NC(=O)CSc2nc(-c3ccco3)nc3cc(=O)[nH]n23)cc1Cl	–	–	19µM	–	–	–
Cc1cc(N2CCN(C)CC2)nc2ccc(NC(=S)N3CCN(c4ccccn4)CC3)cc12	–	50.1µM	–	–	–	–
Cc1ccc2ncc(C(=O)NCc3ccccc3Cl)c(=O)n2c1	·	–	·	·	·	–
OCc1ccc(O)c2ncccc12	–	–[0.501 µM]	–	–	–	–
CC1=C(C(=O)Nc2ccccc2)C(c2ccncc2)C(C#N)=C(SCC(=O)NC(C)C)N1 (configuration not stated)	?	11.2µM	–	–	–	–
CCCCC(=O)Nc1nnc(S(=O)(=O)N(C)Cc2ccccc2)s1	·	–	·	·	·	–
O=c1cc(-c2ccc(O)cc2)oc2c(O)c(O)c(O)c(O)c12	4.47µM	20µM	–	–	–	–
N#Cc1ccccc1OCC(=O)Nc1nc(-c2ccccn2)cs1	·	·	26.7µM	–	·	·
COc1ccc(/C=N/NC(=O)c2cc(OC)c(OC)c(OC)c2)cc1CN1CCc2cc(OC)c(OC)cc2C1C (configuration not stated)	–	?	–	–	–	–
CCCOc1ccc(C2=CSC3=NCCN23)cc1[N+](=O)[O-]	–	–	29.9µM	–	?	?
CCOc1ccc(C(=O)c2ccc(O)c(O)c2O)cc1	50µM	·	·	·	·	?
SMILES	Sfp inh	G9a inh	PLK1 PBD inh	CCT modulator	MmCpn inh	VDR inhibitor
CCC1(c2ccccc2)NC(=O)N(CC(=O)Nc2cc(Cl)ccc2N2CCOCC2)C1=O (configuration not stated)	·	35.5µM	–	–	–	–
CC(=O)c1cccc(S(=O)(=O)NCCC(=O)Nc2ccc(S(N)(=O)=O)cc2)c1	–	50µM	–	–	–	–
Cc1cccc(C(=O)Oc2c(Sc3ccccc3)c(C)nn2C(C)(C)C)c1	·	–	·	·	·	–
O=C(Cc1ccc(F)cc1)NCC1CCCO1 (configuration not stated)	–	·	–	–	–	–
CC(=O)c1ccc(NC(=O)c2ccccc2Sc2ncnc3sc(C)c(C)c23)cc1	–	31.6µM	–	–	–	–
Oc1ccc(CNc2ccccc2F)c2cccnc12	–	1µM	3.4µM	–	–	?
Cc1ccc(C(C(=O)NC2CCCCC2)N(Cc2ccccc2)C(=O)Cc2c[nH]c3ccccc23)o1 (configuration not stated)	–	2.5µM	–	–	–	–
CC1Cn2cc(C(=O)Nc3cccc(C(F)(F)F)c3)c(=O)c3c(Cl)ccc(c32)O1 (configuration not stated)	·	–	·	·	·	–
CCN(CC)C(=O)COc1ccc(/C(C)=N/Nc2ncc(Cl)cc2Cl)cc1	79µM	·	–	–	–	–
CCOc1ccc(-c2c(C)nn3c(C)c(C(=O)NCCc4ccccc4)cnc23)cc1OCC	·	–	·	·	·	–
Cn1cccc1C(=O)N1CCC2(CCCN(Cc3nccs3)C2)CC1	–	–[12.7 µM]	·	·	·	–
COc1cc(OC)c(NC(=O)c2ccc3c(SCC(=O)O)c4c(nc3c2)CCCC4)cc1Cl	–	39.8µM	–	–	–	–
O=C(Cc1cccc2ccccc12)NC(=S)Nc1cccc(C(=O)O)c1	–	15.8µM	?	–	–	–
O=C(CSc1nncc2ccccc12)Nc1cccc(C(=O)O)c1	?	·	19µM	–	–	–
CCc1ccc(CNC(=O)c2ccc(CSc3nc4ccncc4n3Cc3ccc(OC)cc3)cc2)cc1	·	?	·	·	·	–
O=C1Nc2c(c(=O)[nH]c(=O)n2-c2ccccc2)C1(NS(=O)(=O)c1ccc(Cl)cc1)C(F)(F)F (configuration not stated)	·	–	·	·	·	–
O=C(CSc1nnc2c(n1)[nH]c1ccccc12)Nc1cccc(S(=O)(=O)N2CCOCC2)c1	79µM	?	–	–	–	–
O=C(c1ccc2c(c1)N(Cc1ccc(Cl)cc1)C(=O)c1ccccc1S2(=O)=O)N1CCCC1	·	–	·	·	·	–
Cc1ccc(N(O)C(=O)NCCCCNC(=O)N(O)c2ccc(C)cc2)cc1	–	79µM	–	–	–	–
CCOC(=O)c1ccc(NCc2ccc(N(C)C)cc2)cc1	–	10µM	–	–	–	–
CC(OC(=O)c1cc(=O)[nH]c2ccccc12)C(=O)NCc1ccccc1 (configuration not stated)	·	–	–	–	–	–
O=C(Cn1c2ncccc2c(=O)n1-c1ccccc1)Nc1ccc(F)c(F)c1	·	–	·	·	·	–
Cc1cccc(OCC(=O)Nc2ccccc2OCc2cc(=O)n3cc(C)ccc3n2)c1	·	–	·	·	·	–
Cc1ccccc1CNC(=O)c1ccc2nc(C(C)C)oc2c1	·	–	·	·	·	–
O=C(c1ccc(Cl)c(S(=O)(=O)N2CCCC2)c1)N1CCN(c2ccccc2)CC1	–	–	13µM	–	–	32µM
COCCCNc1oc(-c2ccccc2F)nc1C#N	–	–	24µM	–	–	?

Source: PubChem
